# High-throughput results: PubChem, National Center for Advancing Translational Sciences (NCATS)
# The list is not random: actives were taken first. Their share in the collection is about 11%.
# Pf growth 48h: Primary qHTS for delayed death inhibitors of the malarial parasite plastid, 48 hour incubation; P. falciparum luciferase growth in erythrocytes, 48 h; AID 504832, 2011; actives 5.9% (n = 310,000); Potency, µM (series often up to 28.7 µM), for inactives: top-dose activity change, negative = inhibition, usual class: inhibitors; note: % is set by controls: 0 for no effect and ±100 for the full control effect
#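 Luminescence readout; reporter = integrated firefly luciferase in P. falciparum. RBC culture at 2% hematocrit, 0.1% parasitemia final, 37 C/5% CO2; decreased signal taken as growth inhibition.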
# Sm TGR inh: qHTS Assay for the Inhibitors of Schistosoma Mansoni Peroxiredoxins; Schistosoma mansoni thioredoxin glutathione reductase (TGR), Q962Y6; purified TGR, DTNB reduction, TNB absorbance 405 nm; Potency, µM (doses to about 114 µM), for the others: top-dose activity change, negative = inhibition, actives largely listed as inhibitors; actives 3% (n = 360,000); note: % is set by controls: 0 for no effect and ±100 for the full control effect; nearly all actives have a fitted effect of over 60% in size
#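 Kinetic colorimetric format: TGR-catalysed, NADPH-driven DTNB reduction monitored via TNB absorbance. Enzyme dispensed at 20 nM; compound exposure 15 min at room temperature before reaction start.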
# NS1 function inh: qHTS Assay for Inhibitors of Influenza NS1 Protein Function | Potency, µM (titrated, usually from 46.1 µM), without a hit: at the highest dose activity, positive = more growth | actives 0.4% (n = 270,000) | AID 2326, 2010; calls by dose curve; note: actives are rising curves; nearly all actives have a fitted effect of over 50% in size
#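 In this qHTS, NS1 from influenza A is expressed in budding yeast, where it slows growth. Cells are switched from glucose to 2% galactose medium (pH 6.0, -URA), treated with compound, and growth recovery is read at OD600.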
# Pf growth 96h: Primary qHTS for delayed death inhibitors of the malarial parasite plastid, 96 hour incubation | P. falciparum luciferase reporter growth, 96 h | Potency, µM (doses to about 28.7 µM), for the others: at the top dose activity change, negative = inhibition, hits mostly inhibitors | actives 6.9% (n = 320,000); note: % is set by controls: 0 for no effect and ±100 for the full control effect
#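 Parasite growth measured via integrated firefly luciferase reporter in P. falciparum. Infected erythrocytes at 2% hematocrit, 0.05% parasitemia final were treated 96 hours at 37 C under 5% CO2, and luminescence was read.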
# AMA1-RON2 inh: qHTS for Inhibitors of AMA1-RON; Towards Development of Antimalarial Drug Lead: Primary Screen; AlphaScreen AMA1-biotinylated RON2 peptide binding; Potency, µM (series often up to 58.2 µM), inactives show at the top dose activity change, negative = inhibition, usual class: inhibitors; AID 720542, 2013; Plasmodium falciparum AMA1 (3D7) - RON2 peptide interaction; actives 0.2% (n = 360,000);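 note: 0% = vehicle wells and -100% = peptide control; nearly all actives have a fitted effect of over 45% in size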
#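 AMA1 (3D7) with his tag at 25 nM final met compounds first, then biotinylated RON2 peptide at 25 nM; detection used donor plus acceptor beads, 10 µg/mL apiece, read by AlphaScreen after 30 min at room temperature.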
# An asterisk follows results filed as active; ? = inconclusive; nt = not tested or not shown. Unless noted, calls come from the whole dose curve; as a rule, active = well fitted curve in the direction sought with a large enough effect; inconclusive = small, poorly fitted or top-dose-only effect, or another doubt; inactive = no such curve, though single readings can be large; an effect the other way counts as inactive or inconclusive. Potency is the fitted concentration of half-maximal effect.
SMILES,Pf growth 48h,Sm TGR inh,NS1 function inh,Pf growth 96h,AMA1-RON2 inh
Cc1ccc2sc(NNC(=O)c3cc(-c4cccs4)nc4ccccc34)nc2c1C,?,-5%,-8%,10µM*,nt
COC(=O)c1c(NC(NC(=O)CC(C)C)C(Cl)(Cl)Cl)sc2c1CCC2 (stereo not given),?,0%,8%,12µM*,25%
Cc1cc(F)ccc1S(=O)(=O)N1CCCOC1CNC(=O)C(=O)NCCc1c[nH]c2ccccc12 (stereo not given),?,0%,-6%,9.3µM*,-3%
Cn1c(=O)c2c(nc(CN3CCN(C(=O)c4ccco4)CC3)n2CC(=O)C(C)(C)C)n(C)c1=O,-17%,1%,0%,0%,5%
O=C(/C=C/c1cccc([N+](=O)[O-])c1)NC(=S)Nc1ccccc1C(=O)O,3%,18µM*,nt,2%,nt
Cc1cc2cc(CCNC(=O)C(=O)c3c[nH]c4ccccc34)c(=O)[nH]c2cc1C,?,15%,nt,?,15%
CCOc1ccccc1NC(=O)c1nn(-c2ccc(OC)cc2)c(=O)c2c1c1ccccc1n2C,nt,-2%,nt,nt,nt
Cc1ccc(-c2nnc(N3CCOCC3)c3ccccc23)cc1S(=O)(=O)N(C)C,?,-14%,-1%,32%,-11%
CN(C)CCN(C(=O)/C=C/c1cccs1)c1nc2c(F)cc(F)cc2s1,12µM*,-11%,5%,?,?
CS(=O)(=O)c1ccc2nc(NC(=O)CCS(=O)(=O)c3ccccc3)sc2c1,-8%,?,-15%,94%,-7%
Cc1ccccc1OCCC(=O)OCC(=O)Nc1ccc(C)c(S(=O)(=O)N2CCCCC2)c1,nt,nt,nt,nt,0%
CCCc1ccc(C(C)NC(=S)NC2CCCCC2)cc1 (stereo not given),13µM*,5%,-101%,33%,3%
CCOC(=O)NC1(Nc2cccc(Cl)c2)Oc2ccccc2O1,27%,50µM*,-4%,?,-19%
CCCCNc1cc(N2CCN(C3CCCCC3)CC2)c2noc3c2c1C(=O)c1ccccc1-3,nt,4%,nt,nt,nt
Cc1cc(NC(=O)C(C)Oc2ccc(Cl)cc2Cl)no1 (stereo not given),8%,1%,-38%,1.7µM*,-15%
CCCCSc1nc(SCC(=O)NCc2ccco2)c2c3c(sc2n1)COC(C)(CC)C3 (stereo not given),?,?,24%,9.3µM*,-9%
COc1cc(NC(=O)c2cc([N+](=O)[O-])ccc2NC(=O)CNC2CCCCC2)cc(OC)c1,0.83µM*,5%,12%,12%,8%
O=c1[nH]c(SCc2ccc(Cl)cc2)nc2[nH]ncc12,?,-1%,nt,?,22%
O=C(Oc1cccc(C(=S)N2CCCCC2)c1)c1ccccc1,25%,-1%,nt,7.4µM*,-6%
CC(NC(=O)c1ccc(N(C)C)c([N+](=O)[O-])c1)c1ccc(-n2ccnc2)cc1 (stereo not given),-11%,-2%,-12%,?,-17%
Cn1ccc2c(-c3ccc(C(F)(F)F)cc3)cc3c(c21)C1CCC3C1 (stereo not given),nt,nt,nt,nt,-1%
CCc1nc2ccccc2c(C(=O)OCC(=O)N(CCOC)c2c(N)n(Cc3ccccc3)c(=O)[nH]c2=O)c1C,13µM*,3%,nt,?,0%
CCOC(=O)c1c(-c2ccc(OC)cc2)csc1NC(=O)CCN1C(=O)c2ccccc2C1=O,-3%,8%,11%,?,-7%
CC(=O)Nc1cc(C(=O)N2CCCC2)ccc1S(=O)(=O)c1ccc(C)cc1,15%,-20%,1%,1.2µM*,-1%
COc1ccccc1NC(=O)Nc1nc(CC(=O)Nc2ccc(OC)c(OC)c2)cs1,?,1%,nt,5.2µM*,-27%
SMILES,Pf growth 48h,Sm TGR inh,NS1 function inh,Pf growth 96h,AMA1-RON2 inh
O=C(CC1N=C2c3ccccc3N=C(SCc3ccc(F)cc3)N2C1=O)NC1CCCCC1 (stereo not given),nt,6%,nt,nt,nt
N#Cc1ccc(CSc2ccc(S(=O)(=O)N3CCCC3)cn2)cc1,-22%,1%,nt,-29%,7%
CSc1ccc(CNC(=O)C2CCC(=O)N(CC3CCCCC3)C2)cc1 (stereo not given),nt,nt,nt,nt,0%
O=C(O)c1ccccc1N/N=C/c1c(Sc2nnnn2-c2ccccc2)nc2ccccn2c1=O,?,40µM*,6%,0.59µM*,-5%
COc1ccc(OC)c(NC(=O)Cc2c(C)n(C(=O)c3ccc(Cl)cc3)c3ccc(OC)cc23)c1,nt,5%,nt,nt,nt
C(=C\c1nccc2c1[nH]c1ccccc12)/c1ccccc1,1.9µM*,11%,-43%,2.6µM*,53%
C[C@@H]1CN([C@H](C)CO)S(=O)(=O)c2ccc(C3=CCCCC3)cc2O[C@H]1CN(C)C(=O)Cc1cccnc1,nt,nt,nt,nt,-4%
ClCC1=Nc2cccc3cccc(c23)N1,4.1µM*,28µM*,1%,4.7µM*,nt
O=C(/C=C/c1ccco1)Nc1ccc2nc3n(c(=O)c2c1)CCCC3,64%,32µM*,nt,?,-19%
Cn1c(CNC(=O)Nc2ccccc2)nnc1SCc1ccccc1,19%,2%,-5%,nt,-14%
COc1ccc(S(=O)(=O)N2CCCCCC2)cc1C(=O)N1CCN(C(C)=O)CC1,nt,nt,nt,nt,-6%
O=C(c1ccccc1)N1N=C(C(F)(F)F)CC1(O)c1ccc(F)cc1 (stereo not given),18%,6%,18%,2%,11%
CCOc1c(Cl)cc(CNc2nnnn2C)cc1OC,5.9µM*,-22%,22%,0%,-3%
CCOC(=O)C1CCN(C(=O)CC2(CC(=O)O)CCCC2)CC1,22%,-26%,1%,41%,-11%
O=[N+]([O-])c1ccc(Sc2ccncn2)c([N+](=O)[O-])c1,nt,nt,nt,nt,-24%
CCOc1cc(/C=C/c2nc3cc(C)c(C)cc3s2)ccc1OCC(=O)N1CCOCC1,?,3%,12%,10µM*,-7%
CSC1=NCCN1C(=O)c1ccc(C)cc1,-1%,9%,1%,20%,4%
